Laboratory results taken from PubChem BioAssay AID1159580 (chemical genetic matrix, 2015).
Values joined by “and” are separate entries in the source; they are usually repeats but may differ in a detail not shown here. Equal entries are not always repeated. About 2,000 (36%) of roughly 5,500 compounds were called active. Not shown: some 18% with an inconclusive outcome. Rule as the data show it: active = normalized growth mostly below about 0.91 (no sharp cut-off); inconclusive = no clear call, values can overlap the other calls; inactive = mostly above about 0.92. The list shows a part of the results.

Test: chemical genetic growth profiling, strain panel (AID 1159580);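 also: tested at 20 µM; growth read once vehicle control cultures reached saturation at 30 °C; 1 = growth at the plate median or of vehicle wells; lower values mean less growth of the strain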
Conditions: S. cerevisiae deletion strains, growth OD

Measured: normalized growth

NCCc1c[nH]c2ccccc12
inactive: locus YAL013W, strain DEP1, active compounds read low 0.983 and 0.988 | locus YAL021C, strain ccr4, active compounds read low 0.967 | locus YAL026C, strain drs2, active compounds read low 0.96 | locus YAL030W, strain snc1, active compounds read low 0.969 | locus YAL040C, strain CLN3, active compounds read low 1.08 | locus YBL061C, strain skt5, active compounds read low 0.959 | locus YBR009C, strain hhf1, active compounds read low 0.988 | locus YBR021W, strain FUR4, active compounds read low 1.01 | locus YBR023C, strain chs3, active compounds read low 0.945 | locus YBR171W, strain sec66, active compounds read low 0.955 | locus YBR229C, strain ROT2, active compounds read low 0.954 | locus YBR231C, strain swc5, active compounds read low 0.962 | locus YBR279W, strain paf1, active compounds read low 0.942 | locus YCL011C, strain gbp2, active compounds read low 0.945 | locus YCL016C, strain dcc1, active compounds read low 0.98 | locus YCL029C, strain bik1, active compounds read low 0.994 | locus YCL061C, strain MRC1 (second series), active compounds read low 0.998 | locus YCL061C, strain MRC1, active compounds read low 0.967 | locus YCL069W, strain vba3, active compounds read low 0.973 | locus YCR088W, strain abp1, active compounds read low 0.967 | locus YDL005C, strain med2, active compounds read low 0.974 | locus YDL035C, strain GPR1, active compounds read low 0.977 | locus YDL040C, strain nat1, active compounds read low 0.96 | locus YDL074C, strain BRE1, active compounds read low 1 | locus YDL101C, strain DUN1, active compounds read low 0.987 | locus YDL134C, strain PPH21, active compounds read low 0.964 | locus YDL185W, strain tfp1, active compounds read low 0.988 | locus YDL192W, strain arf1, active compounds read low 0.985 | locus YDR001C, strain nth1, active compounds read low 0.954 | locus YDR069C, strain doa4, active compounds read low 0.913 | locus YDR101C, strain arx1, active compounds read low 1.01 | locus YDR137W, strain rgp1, active compounds read low 0.934 | locus YDR150W, strain NUM1, active compounds read low 0.967 | locus YDR159W, strain sac3, active compounds read low 0.925 | locus YDR162C, strain NBP2, active compounds read low 0.954 | locus YDR195W, strain ref2 0.926 | locus YDR297W, strain sur2, active compounds read low 0.967 | locus YDR318W, strain mcm21, active compounds read low 0.999 | locus YDR334W, strain swr1, active compounds read low 0.94 | locus YDR335W, strain msn5, active compounds read low 0.961 | locus YDR363W, strain ESC2, active compounds read low 0.975 | locus YDR388W, active compounds read low 0.997 | locus YDR392W, strain spt3, active compounds read low 1.01 | locus YDR502C, strain sam2, active compounds read low 0.993 | locus YEL003W, strain gim4, active compounds read low 0.978 | locus YEL037C, strain rad23, active compounds read low 0.958 | locus YEL061C, strain CIN8 (second series), active compounds read low 0.957 | locus YEL061C, strain CIN8, active compounds read low 0.98 | locus YER002W, strain NOP16, active compounds read low 0.99 | locus YER015W, strain faa2, active compounds read low 0.975 | locus YER016W, strain bim1, active compounds read low 0.964 | locus YER110C, active compounds read low 0.967 | locus YER111C, strain swi4, active compounds read low 0.973 | locus YER155C, strain BEM2 (second series), active compounds read low 0.923 | locus YER155C, strain BEM2, active compounds read low 0.998 | locus YER167W, strain BCK2, active compounds read low 0.982 | locus YFR010W, strain ubp6, active compounds read low 0.951 | locus YGL078C, strain dbp3, active compounds read low 0.98 | locus YGL086W, strain mad1, active compounds read low 0.966 | locus YGL167C, strain pmr1, active compounds read low 0.939 | locus YGL173C, strain kem1, active compounds read low 0.992 | locus YGL227W, strain vid30, active compounds read low 0.937 | locus YGL240W, strain doc1, active compounds read low 0.964 | locus YGL248W, strain PDE1, active compounds read low 0.983 | locus YGL253W, strain hxk2, active compounds read low 0.952 | locus YGR078C, strain PAC10, active compounds read low 1.01 and 0.994 | locus YGR135W, strain pre9, active compounds read low 0.989 | locus YGR229C, strain SMI1, active compounds read low 1.01 | locus YGR252W, strain gcn5, active compounds read low 0.911 | locus YHR013C, strain ard1, active compounds read low 0.949 | locus YHR027C, strain rpn1, active compounds read low 0.962 | locus YHR030C, strain SLT2, active compounds read low 0.987 and 0.959 | locus YHR079C, strain IRE1 (second series), active compounds read low 0.998 | locus YHR079C, strain IRE1, active compounds read low 0.957 | locus YHR094C, strain hxt1, active compounds read low 0.994 | locus YHR129C, strain ARP1, active compounds read low 1 | locus YHR142W, strain chs7, active compounds read low 0.965 | locus YHR200W, strain rpn10, active compounds read low 1 | locus YIL066C, strain RNR3, active compounds read low 0.985 | locus YIL073C, strain SPO22, active compounds read low 0.959 | locus YIL125W, strain kgd1, active compounds read low 0.983 | locus YIR030C, strain dcg1, active compounds read low 0.981 | locus YJL092W, strain hpr5, active compounds read low 0.963 | locus YJL095W, strain BCK1 (second series), active compounds read low 0.96 | locus YJL095W, strain BCK1, active compounds read low 1.03 and 0.994 | locus YJL115W, strain asf1, active compounds read low 0.961 | locus YJL129C, strain trk1, active compounds read low 0.963 | locus YJL134W, strain LCB3, active compounds read low 0.984 | locus YJL154C, strain vps35, active compounds read low 0.948 | locus YJL164C, strain tpk1, active compounds read low 0.989 | locus YJL166W, strain qcr8, active compounds read low 0.938 | locus YJL168C, strain set2, active compounds read low 1 | locus YJL187C, strain SWE1 (second series), active compounds read low 1 | locus YJL187C, strain SWE1, active compounds read low 0.967 | locus YJR043C, strain POL32, active compounds read low 1.02 | locus YJR066W, strain TOR1, active compounds read low 0.926
